In PubChem BioAssay (NCI):
Compounds without any hit were thinned out: in the full panel of roughly 83,000, 20% have a hit.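 Treatment: one concentration, 48 hours, 96-well format. Scoring: percent growth, with anything below 10 considered active.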 Activity calls are given as the source filed them.

Key:
Test in all cases: NCI-60 one-dose screen, 48 h (100 = growth as untreated, 0 = no growth, -100 = all killed)
HT29 colon = conditions: 10 µM unless noted
SNB-75 CNS = conditions: 10 µM unless noted
SNB-19 CNS = conditions: 10 µM unless noted
PC-3 prostate = conditions: 10 µM unless noted
UACC-62 melanoma = conditions: 10 µM unless noted
LOX IMVI melanoma = conditions: 10 µM unless noted
SK-MEL-28 melanoma = conditions: 10 µM
SK-MEL-2 melanoma = conditions: 10 µM unless noted
U251 CNS = conditions: 10 µM unless noted
SK-MEL-5 melanoma = conditions: 10 µM unless noted

Measured: growth

CCOC(=O)CSc1c(-c2ccccc2)c2cc(Cl)ccc2[nH]c1=O
inactive: HT29 colon 105% | SNB-75 CNS 94.1% | SNB-19 CNS 108% | PC-3 prostate 91.9% | UACC-62 melanoma 92.6% | LOX IMVI melanoma 84% | SK-MEL-28 melanoma 109% | SK-MEL-2 melanoma 114%

COc1cc(C=C2C(=O)N(C)C(=O)N(C)C2=O)cc(CN2CCCCC2)c1O
inactive: HT29 colon 103% | SNB-19 CNS 92.6% | U251 CNS 99.6% | PC-3 prostate 105% | SK-MEL-5 melanoma 100% | UACC-62 melanoma 96.8% | LOX IMVI melanoma 98.7% | SK-MEL-28 melanoma 102% | SK-MEL-2 melanoma 102%

COC(=O)[C@@H]1CCCN1C(=O)[C@H]1CCCN1C(=O)[C@@H](Cc1c[nH]c2ccccc12)NC(=S)Nc1cc(C(F)(F)F)cc(C(F)(F)F)c1
inactive: HT29 colon 33% | SNB-75 CNS 46.6% | SNB-19 CNS 37.6% | PC-3 prostate 32.4% | UACC-62 melanoma 48.5% | LOX IMVI melanoma 38.8% | SK-MEL-28 melanoma 55.7% | SK-MEL-2 melanoma 55.3%

Cc1nc2ccccc2c(/C=C/c2ccc(F)cc2)c1C(N)=O
inactive: HT29 colon 115% | SNB-19 CNS 99.2% | U251 CNS 98.1% | PC-3 prostate 89.1% | SK-MEL-5 melanoma 95.9% | UACC-62 melanoma 96.1% | LOX IMVI melanoma 96.4% | SK-MEL-28 melanoma 117% | SK-MEL-2 melanoma 105%

O=C(NC(=S)Nc1cccc(NC(=S)NC(=O)c2ccccc2)c1)c1ccccc1
inactive: HT29 colon 74.1% | SNB-19 CNS 50.9% | U251 CNS 60.1% | PC-3 prostate 61.3% | SK-MEL-5 melanoma 80% | UACC-62 melanoma 67% | LOX IMVI melanoma 71% | SK-MEL-28 melanoma 55.3% | SK-MEL-2 melanoma 66.1%

Cc1nc2ccccc2c(/C=C/c2ccccc2)c1C(=O)/C=C/c1ccc(Cl)cc1
inactive: SNB-19 CNS 13.6% | PC-3 prostate 33.9% | SK-MEL-5 melanoma 32.4% | UACC-62 melanoma 34.9% | SK-MEL-28 melanoma 19.2% | SK-MEL-2 melanoma 14.7%
active: HT29 colon -8.66% | U251 CNS -33.2% | LOX IMVI melanoma -90.3%

Cc1ccc(NCCNCC(O)CO)c2c(=O)c3ccccc3sc12 (stereo unspecified)
active: HT29 colon -61.1% | U251 CNS 9.2% | SK-MEL-5 melanoma -81% | UACC-62 melanoma -49.9% | LOX IMVI melanoma -95.2% | SK-MEL-28 melanoma 1.81%
inactive: SNB-19 CNS 26.3% | PC-3 prostate 13.6%

CN=c1ccc2nc3ccc(N)cc3sc-2c1
inactive: HT29 colon 84.6% | SNB-75 CNS 33.6% | SNB-19 CNS 30.9% | UACC-62 melanoma 15.8% | SK-MEL-28 melanoma 51.7%
active: PC-3 prostate 5.54% | LOX IMVI melanoma 2.59% | SK-MEL-2 melanoma -0.853%

COc1nccc2cc3c(=O)n4c(cc5ccccc54)c(=O)n3c12
inactive: HT29 colon 112% | SNB-19 CNS 108% | U251 CNS 101% | PC-3 prostate 87.8% | SK-MEL-5 melanoma 96.6% | UACC-62 melanoma 101% | LOX IMVI melanoma 97.1% | SK-MEL-28 melanoma 109% | SK-MEL-2 melanoma 94.3%

COc1ccc(C2Nc3nc(OC)n(C)c(=O)c3N=C3c4ccccc4C(=O)C32)cc1 (stereo unspecified)
inactive: HT29 colon 113% | SNB-19 CNS 91.8% | U251 CNS 90.8% | PC-3 prostate 87.8% | SK-MEL-5 melanoma 95% | UACC-62 melanoma 93.1% | LOX IMVI melanoma 87.7% | SK-MEL-28 melanoma 106% | SK-MEL-2 melanoma 89.7%

Cn1c(/C=C(\C#N)c2cccc(C(F)(F)F)c2)nc2c(N3CCOCC3)nc(Cl)nc21
inactive: SNB-19 CNS 56.3%
active: HT29 colon -41.5% | U251 CNS 2.31% | PC-3 prostate -42.6% | SK-MEL-5 melanoma 9.34% | UACC-62 melanoma -81.1% | LOX IMVI melanoma -87.9% | SK-MEL-28 melanoma -87.2% | SK-MEL-2 melanoma -21.2%

Clc1ccc(COc2ccc(Nc3ncnc4onc(-c5ccccc5)c34)cc2)cc1
inactive: HT29 colon 92.2% | SNB-19 CNS 91.6% | U251 CNS 94% | PC-3 prostate 67% | SK-MEL-5 melanoma 83% | UACC-62 melanoma 64.2% | LOX IMVI melanoma 86.7% | SK-MEL-28 melanoma 92.1% | SK-MEL-2 melanoma 101%

COc1ccc(Nc2nc(N/N=C/c3ccc(O)cc3)nc(Nc3ccc([N+](=O)[O-])cc3)n2)cc1
inactive: HT29 colon 105% | SNB-19 CNS 101% | U251 CNS 104% | PC-3 prostate 108% | SK-MEL-5 melanoma 104% | UACC-62 melanoma 110% | LOX IMVI melanoma 107% | SK-MEL-28 melanoma 104% | SK-MEL-2 melanoma 103%

CCCCCCCCCCOC(=O)c1ccccc1C(=O)OCCCC
inactive: HT29 colon 105% | SNB-75 CNS 81.9% | U251 CNS 101% | PC-3 prostate 90.4% | LOX IMVI melanoma 102% | SK-MEL-28 melanoma 119% | SK-MEL-2 melanoma 111%

COC(=O)[C@H]1CCCN1C(=O)[C@H]1CCCN1C(=O)[C@H](Cc1c[nH]c2ccccc12)NC(=S)Nc1cc(C(F)(F)F)cc(C(F)(F)F)c1
inactive: SNB-75 CNS 52.8% | SNB-19 CNS 51.3% | PC-3 prostate 39.9% | UACC-62 melanoma 57% | LOX IMVI melanoma 34.5% | SK-MEL-28 melanoma 54.8% | SK-MEL-2 melanoma 94.9%
active: HT29 colon 7.55%

O=C(/C=C/c1ccc(Cl)cc1)c1ccc(Nc2nc(NCCO)nc(N3CCOCC3)n2)cc1
inactive: HT29 colon 42.2% | SNB-19 CNS 91.9% | U251 CNS 46.1% | PC-3 prostate 77.1% | SK-MEL-5 melanoma 79.4% | UACC-62 melanoma 69% | LOX IMVI melanoma 68% | SK-MEL-28 melanoma 94.7%

COC(=O)/C(CCC=C(C)C)=C1\[C@@H](OC(C)=O)C[C@@]2(C)[C@H]1C[C@@H](O)[C@H]1[C@@]3(C)CC[C@H](NCc4ccccc4)[C@@H](C)[C@@H]3CC[C@@]12C
inactive: HT29 colon 14.8% | SNB-19 CNS 81.9% | U251 CNS 49.2% | PC-3 prostate 31.3% | SK-MEL-5 melanoma 59.4% | UACC-62 melanoma 69.3% | LOX IMVI melanoma 47.3% | SK-MEL-28 melanoma 74.6% | SK-MEL-2 melanoma 94.4%

CC(=O)SC1CC(=O)C=C2CCC3C4CCC(=O)OC4(C)CCC3C21C (stereo unspecified)
inactive: HT29 colon 101% | SNB-75 CNS 84.2% | U251 CNS 99.4% | PC-3 prostate 94% | LOX IMVI melanoma 97.8% | SK-MEL-28 melanoma 120% | SK-MEL-2 melanoma 106%

COC(=O)c1c2c(c(C)[n+]([O-])c1C)C(=O)C(NCc1ccc(F)c(F)c1)=CC2=O
inactive: HT29 colon 11.6% | PC-3 prostate 15.6% | SK-MEL-28 melanoma 50.2% | SK-MEL-2 melanoma 43.1%
active: SNB-19 CNS 8.33% | U251 CNS 2.99% | SK-MEL-5 melanoma -97% | UACC-62 melanoma -15.7% | LOX IMVI melanoma 5.3%

CCOC(=O)c1ccc2[nH]c(-c3ccccc3)cc(=O)c2c1
inactive: HT29 colon 103% | SNB-19 CNS 94.9% | U251 CNS 97.2% | PC-3 prostate 89.1% | SK-MEL-5 melanoma 103% | UACC-62 melanoma 101% | LOX IMVI melanoma 98.2% | SK-MEL-28 melanoma 109% | SK-MEL-2 melanoma 105%

CCOC(=O)C1=CN(C)C=C(C(=O)OCC)C1c1cc(Br)c(OCC)c(OC)c1
inactive: SNB-19 CNS 64.8% | U251 CNS 34.8% | PC-3 prostate 45.2% | SK-MEL-5 melanoma 36.1% | LOX IMVI melanoma 18.3% | SK-MEL-28 melanoma 18.8% | SK-MEL-2 melanoma 72.3%
active: HT29 colon 7.46% | UACC-62 melanoma -48%

Nc1ccc(-n2c(=O)oc3ccc(Cl)cc3c2=O)c(Cl)c1
inactive: SNB-19 CNS 16.2%
active: HT29 colon 3.86% | U251 CNS -8.77% | PC-3 prostate 2.14% | SK-MEL-5 melanoma -83.9% | UACC-62 melanoma -34.9% | LOX IMVI melanoma 0.455% | SK-MEL-28 melanoma -10.6% | SK-MEL-2 melanoma -31.6%

O=CCCCC(O)C=O (stereo unspecified)
inactive: HT29 colon 111% | SNB-75 CNS 97.7% | SNB-19 CNS 106% | PC-3 prostate 103% | UACC-62 melanoma 109% | LOX IMVI melanoma 97.9% | SK-MEL-28 melanoma 111% | SK-MEL-2 melanoma 105%

CCN(CC)c1cc(C)c2cc(NC(=O)c3cccc(OC)c3)ccc2n1
inactive: HT29 colon 67.8% | SNB-19 CNS 84.3% | U251 CNS 55% | PC-3 prostate 39.5% | SK-MEL-5 melanoma 57.3% | UACC-62 melanoma 81% | SK-MEL-28 melanoma 85.2% | SK-MEL-2 melanoma 98.6%

COc1ccc(-c2nnc(COc3ccc(C(=O)/C=C/c4ccco4)cc3)o2)cc1
inactive: HT29 colon 20.3% | SNB-75 CNS 60.1% | SNB-19 CNS 78.1% | PC-3 prostate 86.2% | UACC-62 melanoma 85.9% | SK-MEL-2 melanoma 132%
active: LOX IMVI melanoma -30.5%

CN1CCN(Cc2ccc(NC(=O)c3cncc(C#Cc4nc(N)nc5[nH]ncc45)c3)cc2C(F)(F)F)CC1
inactive: HT29 colon 55.3% | SNB-19 CNS 108% | U251 CNS 107% | PC-3 prostate 108% | SK-MEL-5 melanoma 90.2% | UACC-62 melanoma 89.3% | LOX IMVI melanoma 88.1% | SK-MEL-28 melanoma 94.3% | SK-MEL-2 melanoma 92.4%

Cc1cccc2c(=O)c3c(sc12)c(N1CCNCC1)nc1ccccc13
active: HT29 colon 6.4%
inactive: SNB-19 CNS 82.6% | U251 CNS 59.9% | PC-3 prostate 69.9% | SK-MEL-5 melanoma 80.2% | UACC-62 melanoma 89.9% | LOX IMVI melanoma 10.3% | SK-MEL-28 melanoma 80.1% | SK-MEL-2 melanoma 98.2%

O=C1C(Cl)=C(NCc2ccco2)C(=O)c2ccccc21
active: SK-MEL-5 melanoma -75.6%
inactive: HT29 colon 67.9% | SNB-19 CNS 98.8% | U251 CNS 70.2% | PC-3 prostate 82.7% | UACC-62 melanoma 76% | LOX IMVI melanoma 16.2% | SK-MEL-28 melanoma 106% | SK-MEL-2 melanoma 93.4%

CCOC(=O)c1cc2c(n1Cc1cc(OC)c(OC)c(OC)c1)-c1oncc1CCC2
inactive: SNB-19 CNS 72.1% | U251 CNS 25.3% | PC-3 prostate 37% | UACC-62 melanoma 25.5% | LOX IMVI melanoma 27% | SK-MEL-28 melanoma 41.1% | SK-MEL-2 melanoma 54%
active: HT29 colon 4.59% | SK-MEL-5 melanoma 8.95%

N#C/C(=C\c1c(-c2ccccc2)[nH]c2ccccc12)C(=O)c1ccccc1
inactive: HT29 colon 16.4% | SNB-19 CNS 44.5% | U251 CNS 43.3% | PC-3 prostate 44.5% | SK-MEL-5 melanoma 21.6% | UACC-62 melanoma 36.3% | LOX IMVI melanoma 54.2% | SK-MEL-28 melanoma 55.4% | SK-MEL-2 melanoma 47.8%
